{"source": "PubChem BioAssay", "note": "Unmarked numbers belong to inactive results. Calls of active or inactive are those of the source.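 How the source made its calls: active means inhibition above the hit cutoff set in the earlier primary screen (cut at about 27% in these data); inactive means the rest.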", "data": [{"biological_target": "Protein phosphatase methylesterase 1 (Homo sapiens) (UniProt Q9Y570)", "sequence (Q9Y570 whole entry, looked up)": "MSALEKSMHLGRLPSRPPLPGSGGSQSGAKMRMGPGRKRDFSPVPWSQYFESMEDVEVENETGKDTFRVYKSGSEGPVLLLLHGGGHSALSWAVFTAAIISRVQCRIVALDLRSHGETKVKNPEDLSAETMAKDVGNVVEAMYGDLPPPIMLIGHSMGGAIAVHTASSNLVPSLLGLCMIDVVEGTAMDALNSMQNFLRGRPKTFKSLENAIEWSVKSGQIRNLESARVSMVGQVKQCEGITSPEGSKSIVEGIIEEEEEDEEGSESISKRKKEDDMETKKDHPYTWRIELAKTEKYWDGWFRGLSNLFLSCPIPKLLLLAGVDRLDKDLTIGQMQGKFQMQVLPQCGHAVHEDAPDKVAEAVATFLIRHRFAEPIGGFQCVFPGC", "experiment": "human PME-1 methylesterase inhibition confirmation – biochemical, fluorescence polarization, FP-Rh probe, triplicate (AID 2171);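 further: 0% = enzyme with DMSO and 100% = wells lacking PME-1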", "settings": "recombinant PME-1, FP-Rh probe fluorescence polarization; at 5.9 µM; hits give high values", "values": [{"smiles": "CC(=O)c1ccc2c(c1)C1C(Cl)C(Sc3ccccc3[N+](=O)[O-])CC1C(c1ccccc1)N2", "note": "(configuration not stated)", "inhibition": "23.8%"}, {"smiles": "O=[N+]([O-])c1ccc(NCc2ccccc2)c2nonc12", "inhibition": "50.5% (active)"}, {"smiles": "CCC(=O)c1cn(Cc2ccccc2C#N)c2ccccc12", "inhibition": "19.9%"}, {"smiles": "O=C1C(=O)c2ccccc2-c2ccccc21", "inhibition": "42.8% (active)"}, {"smiles": "CC(=O)c1ccc2c(c1)C1C(Cl)C(Sc3ccccc3[N+](=O)[O-])CC1C(c1ccccc1[N+](=O)[O-])N2", "note": "(configuration not stated)", "inhibition": "20.4%"}, {"smiles": "CN1/C(=C\\C=C\\C2=[N+](C)c3ccc4ccccc4c3C2(C)C)C(C)(C)c2ccccc21", "inhibition": "79.1% (active)"}, {"smiles": "Cn1ncnc2c(=O)n(C)c(=O)nc1-2", "inhibition": "43.2% (active)"}, {"smiles": "Cc1ccccc1NP(=O)(Oc1ccccc1F)Oc1ccccc1F", "inhibition": "43.5% (active)"}, {"smiles": "NP(=O)(OCCCCc1ccccc1)Oc1ccccc1Cl", "note": "(configuration not stated)", "inhibition": "47.4% (active)"}, {"smiles": "CNc1ccc2nc3ccccc3[n+](C)c2c1", "inhibition": "61.7% (active)"}, {"smiles": "C[n+]1c2ccccc2nc2ccc(NCCO)cc21", "inhibition": "35% (active)"}, {"smiles": "O=P(CCl)(Nc1ccccc1)C(Cl)(Cl)Cl", "note": "(configuration not stated)", "inhibition": "45.2% (active)"}, {"smiles": "NP(=O)(Oc1ccc(Cl)cc1)Oc1ccc(Cl)cc1", "inhibition": "63.4% (active)"}, {"smiles": "O=C(CF)NC(Nc1cccc2cccnc12)C(Cl)(Cl)Cl", "note": "(configuration not stated)", "inhibition": "53% (active)"}, {"smiles": "Cc1nc2c(=O)n(C)c(=O)nc-2n(C)n1", "inhibition": "33% (active)"}, {"smiles": "Cc1ccc(S(=O)(=O)N2CCCCC2)cc1NC(=O)CN1CC=C(c2ccccc2)CC1", "inhibition": "85.5% (active)"}, {"smiles": "O=c1[nH]c(=S)[nH]c(O)c1N=Nc1ccc(S(=O)(=O)N2CCc3ccccc32)cc1", "inhibition": "46% (active)"}]}]}
